# Measurements: PubChem BioAssay (NCATS)
# A number with no mark means an inactive call. Results filed as inconclusive are left out. Entries that show only a call come without a potency. The source made the active and inactive calls. Unless noted, the call rests on the fitted dose curve; in most records, active means well fitted curve in the direction sought with a large enough effect; inconclusive means small, poorly fitted or top-dose-only effect, or another doubt; inactive means no such curve, though single readings can be large; an effect the other way counts as inactive or inconclusive.
# Key:
# [1] = target: Rap guanine nucleotide exchange factor 3 (Homo sapiens) (UniProt O95398); assay: Confirmatory qHTS for antagonist of cAMP-regulated guanine nucleotide exchange factor 3 (EPAC1) (AID 1645880); settings: EPAC1 Rap1B-BODIPY-GDP exchange, fluorescence; activity, negative = inhibition: at 115 µM (top of the series); further: nearly all actives have a fitted effect of over 55% in size; further: potency means the concentration at half of the fitted maximal effect
# Sequence of Rap guanine nucleotide exchange factor 3 (Homo sapiens) (O95398 whole entry, looked up): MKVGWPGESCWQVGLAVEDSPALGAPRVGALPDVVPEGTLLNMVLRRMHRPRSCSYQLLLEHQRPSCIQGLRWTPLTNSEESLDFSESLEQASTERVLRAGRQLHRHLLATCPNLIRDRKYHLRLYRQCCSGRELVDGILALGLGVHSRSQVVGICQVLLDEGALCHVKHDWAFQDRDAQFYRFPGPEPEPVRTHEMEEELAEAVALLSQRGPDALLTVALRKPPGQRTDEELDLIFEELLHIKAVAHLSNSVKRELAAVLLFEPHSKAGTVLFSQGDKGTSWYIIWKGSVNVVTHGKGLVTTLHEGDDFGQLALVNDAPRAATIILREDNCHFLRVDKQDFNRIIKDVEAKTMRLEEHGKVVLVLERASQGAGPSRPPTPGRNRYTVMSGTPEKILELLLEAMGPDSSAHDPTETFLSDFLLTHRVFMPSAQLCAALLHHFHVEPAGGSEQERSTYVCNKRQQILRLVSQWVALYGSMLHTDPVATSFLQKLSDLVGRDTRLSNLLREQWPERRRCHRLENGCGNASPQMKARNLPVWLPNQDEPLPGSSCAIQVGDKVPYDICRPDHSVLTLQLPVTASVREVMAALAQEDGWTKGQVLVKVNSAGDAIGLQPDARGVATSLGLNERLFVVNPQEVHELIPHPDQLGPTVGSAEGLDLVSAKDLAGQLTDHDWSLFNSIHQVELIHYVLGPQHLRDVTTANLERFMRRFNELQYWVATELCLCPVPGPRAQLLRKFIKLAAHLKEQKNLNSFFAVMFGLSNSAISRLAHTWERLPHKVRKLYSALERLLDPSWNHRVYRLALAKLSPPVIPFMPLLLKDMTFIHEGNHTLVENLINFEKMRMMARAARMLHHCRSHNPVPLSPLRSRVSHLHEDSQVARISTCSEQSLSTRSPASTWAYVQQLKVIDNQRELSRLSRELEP
# In short: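 Nucleotide exchange uses 100 nM EPAC1, 250 nM RAP1B-BODIPY-GDP and 50 uM GDP, with compounds in a concentration-titration series. After 5 min at room temperature, fluorescence (480 nm ex/540 nm em) is read every 5 min for 30 min. Data are normalized to control ATA and DMSO.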
# [2] = target: Rap guanine nucleotide exchange factor 4 (Homo sapiens) (UniProt Q8WZA2); assay: Confirmatory qHTS for antagonist of cAMP-regulated guanine nucleotide exchange factor 4 (EPAC2) (AID 1645885); further: nearly all actives have a fitted effect of over 25% in size; further: potency means the concentration at half of the fitted maximal effect
# Sequence of Rap guanine nucleotide exchange factor 4 (Homo sapiens) (Q8WZA2 whole entry, looked up): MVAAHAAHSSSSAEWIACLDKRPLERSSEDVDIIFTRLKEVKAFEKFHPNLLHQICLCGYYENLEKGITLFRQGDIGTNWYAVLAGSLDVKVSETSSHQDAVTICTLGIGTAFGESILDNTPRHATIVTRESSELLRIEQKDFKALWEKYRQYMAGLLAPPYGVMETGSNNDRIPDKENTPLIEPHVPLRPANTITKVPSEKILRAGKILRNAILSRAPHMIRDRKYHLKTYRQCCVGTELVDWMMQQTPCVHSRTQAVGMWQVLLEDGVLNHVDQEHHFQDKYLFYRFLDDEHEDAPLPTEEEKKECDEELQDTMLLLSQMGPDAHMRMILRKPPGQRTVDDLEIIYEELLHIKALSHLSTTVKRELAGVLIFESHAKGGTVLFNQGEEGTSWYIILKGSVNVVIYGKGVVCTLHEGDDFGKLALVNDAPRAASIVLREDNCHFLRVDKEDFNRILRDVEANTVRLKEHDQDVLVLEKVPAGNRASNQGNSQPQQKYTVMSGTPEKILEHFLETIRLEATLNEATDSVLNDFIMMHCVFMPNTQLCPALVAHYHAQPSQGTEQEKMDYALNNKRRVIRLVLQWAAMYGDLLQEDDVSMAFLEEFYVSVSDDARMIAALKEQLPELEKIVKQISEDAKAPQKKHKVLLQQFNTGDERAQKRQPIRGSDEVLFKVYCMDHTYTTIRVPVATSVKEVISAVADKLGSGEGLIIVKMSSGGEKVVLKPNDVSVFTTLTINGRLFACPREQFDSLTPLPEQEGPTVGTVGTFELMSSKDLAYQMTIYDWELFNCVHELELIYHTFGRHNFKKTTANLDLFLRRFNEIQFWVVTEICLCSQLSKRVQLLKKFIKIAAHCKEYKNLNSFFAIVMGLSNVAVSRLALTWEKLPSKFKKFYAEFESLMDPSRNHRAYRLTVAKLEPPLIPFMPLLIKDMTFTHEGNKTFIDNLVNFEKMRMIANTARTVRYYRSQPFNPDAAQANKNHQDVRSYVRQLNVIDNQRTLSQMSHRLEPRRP
# [3] = target: Rap guanine nucleotide exchange factor 3 (Homo sapiens) (UniProt O95398); assay: Counterscreen qHTS for antagonist of cAMP-regulated guanine nucleotide exchange factor 3 (EPAC1) (AID 1645888);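 further: fluorescence loss as bound BODIPY-GDP is released from Rap1B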
# In short: (§1)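 Rap1B-BODIPY-GDP 250 nM + GDP 50 uM; cpds 7-pt, final 9.74 nM–152 uM (activator mode) or from 7.32 nM upwards (inhibitor mode); RT; FI 480/540 nm at 5 and 30 min, then ± cAMP, reread.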
# [4] = target: Rap guanine nucleotide exchange factor 4 (Homo sapiens) (UniProt Q8WZA2); assay: Confirmatory qHTS for agonist of cAMP-regulated guanine nucleotide exchange factor 4 (EPAC2) (AID 1645884);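 further: nucleotide exchange releases bodipy-GDP from Rap1 and this lowers its fluorescence; nearly all actives have a fitted effect of over 65% in size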; further: potency means the concentration at half of the fitted maximal effect
# [5] = target: Rap guanine nucleotide exchange factor 3 (Homo sapiens) (UniProt O95398); assay: Counterscreen qHTS for agonist of cAMP-regulated guanine nucleotide exchange factor 3 (EPAC1) (AID 1645889); further: nearly all actives have a fitted effect of over 40% in size; further: potency means the concentration at half of the fitted maximal effect
# In short: as §1
# [6] = target: Tumor susceptibility gene 101 protein (Homo sapiens) (UniProt Q99816); assay: qHTS Assay for Iinhibitors of HIV-1 Budding by Blocking the Interaction of PTAP/TSG101: Hit Validation (AID 651600); further: nearly all actives have a fitted effect of over 70% in size; further: potency means the concentration at half of the fitted maximal effect
# Sequence of Tumor susceptibility gene 101 protein (Homo sapiens) (Q99816 whole entry, looked up, the tested form may be a part): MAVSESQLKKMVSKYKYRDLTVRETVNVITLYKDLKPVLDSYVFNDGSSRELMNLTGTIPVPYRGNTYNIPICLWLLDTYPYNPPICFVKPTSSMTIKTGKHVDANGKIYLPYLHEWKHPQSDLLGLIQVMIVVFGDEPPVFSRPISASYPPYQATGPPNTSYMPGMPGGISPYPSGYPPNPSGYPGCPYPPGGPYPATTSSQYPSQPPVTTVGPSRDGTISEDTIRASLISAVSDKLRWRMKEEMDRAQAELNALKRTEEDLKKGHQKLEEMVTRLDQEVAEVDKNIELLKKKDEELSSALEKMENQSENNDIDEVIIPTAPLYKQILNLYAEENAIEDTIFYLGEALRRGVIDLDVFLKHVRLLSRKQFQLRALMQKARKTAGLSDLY
# In short: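 FITC-PTAP peptide (50 nM final) binding to Tsg101 binding domain (10 uM final) was measured by polarization after 20 min at r.t. with compounds, in 10 mM HEPES pH 7.5 buffer with 0.15 M NaCl and 0.01% Tween 20.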
# [7] = target: Lysosomal acid glucosylceramidase (Homo sapiens) (UniProt P04062); assay: Glucocerebrosidase-p2 (AID 348; in the data active means potency below about 10 µM; further: potency means the concentration at half of the fitted maximal effect); settings: purified GBA, blue fluorogenic substrate, 40 min
# Sequence of Lysosomal acid glucosylceramidase (Homo sapiens) (P04062 whole entry, looked up): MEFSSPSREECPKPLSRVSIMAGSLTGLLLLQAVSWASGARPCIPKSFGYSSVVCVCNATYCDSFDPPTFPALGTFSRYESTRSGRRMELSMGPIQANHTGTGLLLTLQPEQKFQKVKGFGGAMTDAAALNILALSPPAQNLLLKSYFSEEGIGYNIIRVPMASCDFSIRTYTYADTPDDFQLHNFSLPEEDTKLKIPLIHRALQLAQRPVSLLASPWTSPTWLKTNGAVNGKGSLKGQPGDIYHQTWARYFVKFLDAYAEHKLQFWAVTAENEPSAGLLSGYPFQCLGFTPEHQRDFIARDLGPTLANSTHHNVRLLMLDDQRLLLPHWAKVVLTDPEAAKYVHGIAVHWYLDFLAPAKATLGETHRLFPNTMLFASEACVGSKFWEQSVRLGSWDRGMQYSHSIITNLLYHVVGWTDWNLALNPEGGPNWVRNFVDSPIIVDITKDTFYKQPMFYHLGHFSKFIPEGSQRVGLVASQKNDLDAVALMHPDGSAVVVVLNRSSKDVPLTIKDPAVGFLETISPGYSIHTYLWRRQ
# In short: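 Compounds titrated from 0.6 nM upwards against 0.2 nM enzyme in pH 5.9 citric acid/KH2PO4, taurocholate, tween-20; blue fluorogenic substrate 80 uM, 40 min room temperature, stopped and read Ex 365/Em 440 for AC50.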
# [8] = AP1 Signaling Pathway (AID 357; active means well fitted curve in either direction with a large enough effect, not every such curve was filed as active;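 further: ME-180 reporter cells stimulated with EGF at its EC50 level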); settings: ME-180 AP-1-bla reporter, EGF-induced, beta-lactamase ratio, 5 h; at 7.69 µM (top of the series) unless noted
# In short: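 A ratiometric CCF4 readout (405 nm excitation; 460 and 530 nm emission) quantified AP-1-driven beta-lactamase in ME-180 cells after 5 h with compound and EC50 EGF; AC50 values were derived for activators and inhibitors.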
# [9] = target: Cytochrome P450 1A2 (Homo sapiens) (UniProt P05177); assay: p450-cyp1a2 (AID 410; calls by dose curve; further: potency means the concentration at half of the fitted maximal effect)
# Sequence of Cytochrome P450 1A2 (Homo sapiens) (P05177 whole entry, looked up): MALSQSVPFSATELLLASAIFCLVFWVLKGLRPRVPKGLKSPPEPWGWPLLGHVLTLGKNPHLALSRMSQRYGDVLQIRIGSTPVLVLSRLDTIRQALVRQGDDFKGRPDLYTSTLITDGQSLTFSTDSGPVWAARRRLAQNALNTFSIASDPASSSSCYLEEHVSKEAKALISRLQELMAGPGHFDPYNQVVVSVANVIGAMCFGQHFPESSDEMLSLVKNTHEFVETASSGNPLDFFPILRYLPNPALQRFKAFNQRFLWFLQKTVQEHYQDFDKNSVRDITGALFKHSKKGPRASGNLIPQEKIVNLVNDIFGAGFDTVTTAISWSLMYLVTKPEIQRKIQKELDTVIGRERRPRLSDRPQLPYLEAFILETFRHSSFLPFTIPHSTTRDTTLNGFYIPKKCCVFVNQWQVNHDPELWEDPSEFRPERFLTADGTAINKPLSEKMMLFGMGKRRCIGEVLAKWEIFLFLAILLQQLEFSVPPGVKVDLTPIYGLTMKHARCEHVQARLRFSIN
# In short: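 Luminescent readout of luciferin formed from Luciferin-ME by human CYP1A2; data normalized against complete inhibition by 57 uM furafylline. Enzyme 20nM, substrate 100uM at Km, 100mM KPO4 buffer, 60 min reaction at room temperature.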
# [10] = NFAT Signaling Pathway (AID 444; active means well fitted curve in either direction with a large enough effect, not every such curve was filed as active;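 further: carbachol stimulus at about its EC50 of 1 µM final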); settings: Jurkat NFAT-bla M1, carbachol, beta-lactamase ratio, 5 h; at 7.69 µM (top of the series) unless noted
# In short: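 Read-out: CCF4 FRET ratio (460 nm/530 nm) after 1 h RT dye loading, used for %activity and AC50 from titration series. Cells: Jurkat NFAT-β-lactamase/M1 line, treated with compound plus 1 uM carbachol for 5 h, 37 °C.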
# [11] = target: Glucocorticoid receptor (Homo sapiens) (UniProt P04150); assay: GR-EFC Redistribution (AID 451; calls by dose curve; further: potency means the concentration at half of the fitted maximal effect); settings: CHO-K1 GR-EFC translocation, beta-gal luminescence, 2 h
# Sequence of Glucocorticoid receptor (Homo sapiens) (P04150 whole entry, looked up, the tested form may be a part): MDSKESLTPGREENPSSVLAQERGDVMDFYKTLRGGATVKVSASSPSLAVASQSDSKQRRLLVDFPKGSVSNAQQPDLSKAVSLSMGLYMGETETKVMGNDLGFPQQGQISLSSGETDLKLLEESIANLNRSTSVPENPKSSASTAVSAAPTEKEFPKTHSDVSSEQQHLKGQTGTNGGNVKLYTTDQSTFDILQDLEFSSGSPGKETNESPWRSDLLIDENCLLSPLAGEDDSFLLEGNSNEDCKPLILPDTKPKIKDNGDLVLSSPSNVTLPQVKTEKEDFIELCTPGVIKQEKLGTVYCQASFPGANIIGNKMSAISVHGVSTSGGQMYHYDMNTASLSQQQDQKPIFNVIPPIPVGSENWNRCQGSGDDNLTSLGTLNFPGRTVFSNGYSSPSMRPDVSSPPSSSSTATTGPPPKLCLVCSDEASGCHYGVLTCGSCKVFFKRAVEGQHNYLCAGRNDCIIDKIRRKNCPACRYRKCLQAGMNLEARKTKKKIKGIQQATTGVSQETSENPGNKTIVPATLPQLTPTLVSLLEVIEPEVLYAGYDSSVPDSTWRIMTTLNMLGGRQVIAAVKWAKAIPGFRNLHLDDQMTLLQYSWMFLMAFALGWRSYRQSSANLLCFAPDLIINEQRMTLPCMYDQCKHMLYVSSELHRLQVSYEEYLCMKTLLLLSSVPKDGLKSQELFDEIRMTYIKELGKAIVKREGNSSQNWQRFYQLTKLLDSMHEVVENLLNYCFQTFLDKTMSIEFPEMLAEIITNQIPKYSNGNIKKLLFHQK
# In short: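 Translocation of GR-ED fusion to nuclear EA restores b-gal, read by luminescence after 1 h room-temperature detection. Engineered CHO-K1 biosensor cells, 1,000/well, exposed 2 h at 37 C to titrations up to 46 uM final.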
# [12] = target: Mitogen-activated protein kinase 10 (Mus musculus) (UniProt Q61831); assay: JNK3 AlphaScreen Assay (AID 530; active means well fitted curve in either direction with a large enough effect, not every such curve was filed as active;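 further: kinase came from lysate of stimulated human HepG2 cells; signal reports phosphorylation of biotinylated GST-cJun 1-79 at Ser73 with 10 µM ATP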)
# In short: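 Compound titrations were preincubated 15 minutes at room temperature with substrate, antibody and pre-activated JNK3-containing HepG2 lysate. Reactions were started with 10 uM ATP and stopped with EDTA-containing bead buffer for AlphaScreen detection.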
# [13] = target: 3',5'-cyclic-AMP phosphodiesterase 4B (Homo sapiens) (UniProt Q07343); assay: qHTS Assay for Inhibitors of PDE-IV (AID 607; active means well fitted activation curve with a large enough effect in the main read-out, with a control signal flat, not every such curve was filed as active)
# In short: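 The readout is membrane depolarisation from a cAMP-sensing CNG channel, detected with a potential dye at ex 535/em 590. Cells were HEK293-derived (endogenous PDE-IV) at 1000 cells/well, titrated up to 22.9 uM final.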
# [14] = target: Cytochrome P450 3A4 (Homo sapiens) (UniProt P08684); assay: qHTS Assay for Inhibitors and Substrates of Cytochrome P450 3A4 (AID 884); further: potency means the concentration at half of the fitted maximal effect; nearly all actives have a fitted effect of over 50% in size
# Sequence of Cytochrome P450 3A4 (Homo sapiens) (P08684 whole entry, looked up): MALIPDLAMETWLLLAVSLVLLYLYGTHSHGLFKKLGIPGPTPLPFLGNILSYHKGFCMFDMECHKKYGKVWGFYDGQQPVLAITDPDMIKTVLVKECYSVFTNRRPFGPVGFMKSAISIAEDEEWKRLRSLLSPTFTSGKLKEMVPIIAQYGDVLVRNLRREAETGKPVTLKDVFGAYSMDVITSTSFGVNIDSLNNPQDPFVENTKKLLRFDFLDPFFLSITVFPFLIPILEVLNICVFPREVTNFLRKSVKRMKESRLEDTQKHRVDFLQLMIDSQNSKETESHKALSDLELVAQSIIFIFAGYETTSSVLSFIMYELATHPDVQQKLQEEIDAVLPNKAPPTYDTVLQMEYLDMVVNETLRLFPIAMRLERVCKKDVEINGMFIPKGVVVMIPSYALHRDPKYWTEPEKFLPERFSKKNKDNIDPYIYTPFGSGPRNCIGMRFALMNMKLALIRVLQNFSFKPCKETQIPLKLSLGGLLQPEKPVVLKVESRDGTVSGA
# In short: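 20 nM human CYP3A4 with 25 uM Luciferin-PPXE (at KM) in 200 mM KPO4, preincubated 10 min with compound; NADPH regeneration started a 60 min RT reaction. Luciferin detected by luminescence, normalized to 57 uM ketoconazole as full inhibition.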
# [15] = target: Cytochrome P450 3A4 (Homo sapiens) (UniProt P08684); assay: qHTS Assay for Activators of Cytochrome P450 3A4 (AID 885); further: nearly all actives have a fitted effect of over 65% in size
# In short: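 Steps: enzyme/substrate mix dispensed; compound added, 10 min RT; NADPH regeneration solution added, 60 min RT; luciferin detection buffer stops reaction; 20 min later luminescence measured.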
# [16] = qHTS Assay for Identification of Small Molecule Agonists for Hypoxia Response Element Signaling Pathway (AID 914; active means well fitted activation curve with a large enough effect in the signal ratio, with a control signal flat, not every such curve was filed as active; the % refers to the signal ratio); settings: ME-180 (cervical carcinoma) HRE-bla reporter, beta-lactamase ratio, CoCl2, 17 h; activation: active compounds read high
# In short: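 Compounds in a titration series were added to ME-180 reporter cells alongside an EC50 level of CoCl2. After 17 hours, beta-lactamase activity was read as the 460nm/530nm emission ratio of CCF4, giving AC50 values.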
smiles,measurement,setting,value
COc1ccc(-c2csc3nc(C)nc(N4CCCCC4)c23)cc1OC,Potency,[1],inactive
same,Potency,[2],inactive
same,Potency,[3],inactive
COc1ccc(CCNC(=S)N2CCN(S(=O)(=O)c3ccc(F)cc3)CC2)cc1,Potency,[1],inactive
same,Potency,[2],inactive
same,Potency,[3],inactive
O=C1c2ccccc2-c2onc3c(Br)cc(NC4CCCCC4)c1c23,Potency,[1],inactive
same,Potency,[4],inactive
same,Potency,[3],inactive
same,Potency,[5],inactive
CC(=Nc1ccc(C)cc1C)c1sc2ccccc2c1O,Potency,[6],inactive
same,Potency,[1],inactive
same,Potency,[4],100 µM (active)
same,Potency,[3],inactive
COC(=O)c1cc2oc(C)cc2n1Cc1ccc(C)cc1,Potency,[1],inactive
same,Potency,[4],inactive
same,Potency,[3],inactive
same,Potency,[5],inactive
C=Cc1ccc(CC2(C)C(=O)Nc3ccc(-c4cccnc4)cc32)cc1 (configuration not stated),Potency,[1],inactive
same,Potency,[2],inactive
same,Potency,[3],inactive
COc1ccc2c(c1)C(=O)CCC2c1ccccc1 (configuration not stated),Potency,[1],inactive
same,Potency,[2],inactive
same,Potency,[3],inactive
CN(C)c1ccc(/C=C/c2ccnc3c(Cl)cccc23)cc1,Potency,[1],inactive
same,Potency,[2],inactive
CCCN1CC=C2C(C#N)=C(N)C(C#N)(C#N)C(c3cccc(OC)c3OC)C2C1 (configuration not stated),Potency,[1],inactive
same,Potency,[2],12 µM (active)
same,Potency,[3],inactive
COc1ccc(Oc2ncc3nc(C)c(=O)n(Cc4cccs4)c3n2)cc1,Potency,[7],> 11.4 µM
same,"activity change, negative = inhibition",[8],4.45%
same,Potency,[9],10 µM (active)
same,"activity change, negative = inhibition",[10],-5.89%
same,Potency,[11],> 46 µM
same,Potency,[12],inactive
same,Potency,[13],inactive
same,Potency,[14],3.16 µM (active)
same,outcome,[15],inactive
same,activation,[16],-21.2%
same,Potency,[1],inactive
same,Potency,[4],inactive
COc1cc2c(cc1OC)C1(C)N(CC2)C(C(C)=O)=NN1c1ccc(Cl)cc1 (configuration not stated),Potency,[1],inactive
same,activation,[4],"18% [at 17.1 µM, percent relative to cAMP agonist control]"
same,"activity change, negative = inhibition",[3],5.93% [at 30.8 µM]
same,Potency,[5],3.55 µM (active)
CCSc1nnc(-c2sc3nnc(-c4ccccc4)c(-c4ccccc4)c3c2N)o1,Potency,[6],25.9 µM (active)
same,Potency,[1],inactive
same,Potency,[4],112 µM (active)
same,Potency,[3],inactive
CCN(CC)c1ccc2cc(C(=O)NNC(=O)c3ccc(S(=O)(=O)N4CCCCC4)cc3)c(=O)oc2c1,Potency,[1],inactive
same,Potency,[4],112 µM (active)
same,Potency,[3],inactive
same,Potency,[5],inactive
N#C/C(=C\c1ccc(Sc2ccc(Cl)cc2)o1)c1nc2ccccc2[nH]1,Potency,[1],inactive
same,Potency,[2],inactive
same,Potency,[3],inactive
O=C(NCc1cccc(F)c1)c1cccc2c1C(=O)c1ccc(N3CCOCC3)cc1S2(=O)=O,Potency,[1],inactive
same,Potency,[2],inactive
same,Potency,[3],inactive
CCCN(CCC)c1ccc(/C=C/c2ccnc3ccccc23)cc1,Potency,[1],inactive
same,Potency,[2],inactive
COc1ccc2c(c1)CCC1C2=NN(/C(C)=C/C(C)=O)C1c1cccc(F)c1 (configuration not stated),Potency,[1],inactive
same,Potency,[2],84.9 µM (active)
same,Potency,[3],inactive
CCOC(=O)c1ccc2[nH]cc(C(C)=O)c(=O)c2c1,Potency,[1],inactive
same,Potency,[2],inactive
same,Potency,[3],inactive
Cc1cc([N+](=O)[O-])c2[nH]c(C(=O)N/N=C/c3ccccc3C(=O)O)c(-c3ccccc3)c2c1,Potency,[1],67.5 µM (active)
same,Potency,[4],inactive
same,Potency,[5],inactive
Cc1cc(N(C)C)c(C)cc1/C=C/c1ccnc2ccccc12,Potency,[1],inactive
same,Potency,[2],inactive
COC(=O)C1=NN(c2ccc(C)cc2)C2(S1)SC(C(C)=O)=C(C)N2c1ccccc1 (configuration not stated),Potency,[1],inactive
same,Potency,[4],100 µM (active)
same,Potency,[3],inactive
same,Potency,[5],inactive
N#CC(C#N)=C1C=C2C=C(N3CCCCCC3)CCC2CC1 (configuration not stated),Potency,[1],inactive
same,Potency,[2],inactive
Cc1ccc(N=Cc2c(O)n(-c3nccs3)c(=O)c3ccccc23)c(C)c1,Potency,[1],inactive
same,Potency,[2],inactive
same,"activity change, negative = inhibition",[3],7.45% [at 30.8 µM]
CC(C)N1CCc2c(sc(NC(=O)c3ccc(C(=O)c4ccccc4)cc3)c2C(N)=O)C1,Potency,[1],inactive
same,Potency,[2],inactive
same,Potency,[3],inactive
O=C1N(Cc2ccccc2)c2ccc(Cl)cc2C12OCCO2,Potency,[1],inactive
same,activation,[4],"2.15% [at 17.1 µM, percent relative to cAMP agonist control]"
same,"activity change, negative = inhibition",[3],-8.76% [at 30.8 µM]
same,activation,[5],35.6% [at 30.8 µM]
N=C1/C(=C\c2coc3ccccc3c2=O)C(=O)N=C2SC=CN12,Potency,[1],inactive
same,Potency,[2],inactive
same,"activity change, negative = inhibition",[3],46.8% [at 30.8 µM]
O=C(C1=NN(c2ccccc2)C2C(=O)N(c3ccccc3)C(=O)C12)c1ccccc1 (configuration not stated),Potency,[6],inactive
same,Potency,[1],inactive
same,activation,[4],"11% [at 17.1 µM, percent relative to cAMP agonist control]"
same,Potency,[5],15.8 µM (active)
COc1cccc(C(=O)c2sc3nc(-c4ccccc4)cc(C(F)(F)F)c3c2N)c1,Potency,[1],inactive
same,Potency,[4],inactive
same,Potency,[3],inactive
same,Potency,[5],56.2 µM (active)
CCSC1=NSC2=NC(=O)/C(=C\c3coc4ccccc4c3=O)C(=N)N12,Potency,[1],inactive
same,Potency,[2],inactive
same,"activity change, negative = inhibition",[3],72.5% [at 30.8 µM]
COc1ccc(-c2nn(-c3ccccc3)cc2/C=C2/SC(=S)N(CCC(=O)O)C2=O)cc1,Potency,[1],inactive
same,Potency,[2],inactive
same,Potency,[3],inactive
CC(=O)CCc1oc2c([N+](=O)[O-])cccc2c1-c1ccc(C)o1,Potency,[1],inactive
same,Potency,[2],inactive
same,Potency,[3],inactive
CNC(=O)c1csc(Cc2c(Cl)sc3ccc(Cl)cc23)n1,Potency,[1],inactive
same,Potency,[2],inactive
same,Potency,[3],inactive
COc1ccc(NC(=O)c2csc3c2CCCCC3)c(OC)c1,Potency,[1],inactive
same,Potency,[4],inactive
same,Potency,[3],inactive
same,Potency,[5],inactive
CN(C)c1ccc(-c2cc3ccccc3c(=O)o2)cc1,Potency,[1],inactive
same,Potency,[2],inactive
same,Potency,[3],inactive
CCCCNc1ccc2c3c(cccc13)C(=O)N(CCCC)C2=O,Potency,[6],4.11 µM (active)
same,Potency,[1],inactive
same,activation,[4],"-62.3% [at 17.1 µM, percent relative to cAMP agonist control]"
same,"activity change, negative = inhibition",[3],213% [at 30.8 µM]
